Glyco luc inh = N-linked glycosylation inhibition; D54 ERlucT glycosylation luciferase reporter, 24 h; percent of 100 nM tunicamycin response; reporter increase, % at 12.5 µM; 360,000 tested, 0.23% active;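 active means mean luciferase reporter signal, scaled so untreated is 0 and the glycosylation-blocking control 100, at or above a set limit in every replicate; inconclusive means mean reaches the limit but not every replicate does; inactive means mean below the limit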;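 further: luciferase carries N-glycosylation sites so blocking glycosylation raises the light; 0% = median of neutral control wells and 100% = median of 100 nM tunicamycin wells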
NSD2 inh = NSD2 (human) methyltransferase inhibition; NSD2 peptide methylation, AlphaScreen, 120 min; inhibition, % at 12.5 µM; 310,000 tested, 0.54% active; AID 743445; in the data active means inhibition above about 50%
Target sequence (O96028 whole entry, looked up): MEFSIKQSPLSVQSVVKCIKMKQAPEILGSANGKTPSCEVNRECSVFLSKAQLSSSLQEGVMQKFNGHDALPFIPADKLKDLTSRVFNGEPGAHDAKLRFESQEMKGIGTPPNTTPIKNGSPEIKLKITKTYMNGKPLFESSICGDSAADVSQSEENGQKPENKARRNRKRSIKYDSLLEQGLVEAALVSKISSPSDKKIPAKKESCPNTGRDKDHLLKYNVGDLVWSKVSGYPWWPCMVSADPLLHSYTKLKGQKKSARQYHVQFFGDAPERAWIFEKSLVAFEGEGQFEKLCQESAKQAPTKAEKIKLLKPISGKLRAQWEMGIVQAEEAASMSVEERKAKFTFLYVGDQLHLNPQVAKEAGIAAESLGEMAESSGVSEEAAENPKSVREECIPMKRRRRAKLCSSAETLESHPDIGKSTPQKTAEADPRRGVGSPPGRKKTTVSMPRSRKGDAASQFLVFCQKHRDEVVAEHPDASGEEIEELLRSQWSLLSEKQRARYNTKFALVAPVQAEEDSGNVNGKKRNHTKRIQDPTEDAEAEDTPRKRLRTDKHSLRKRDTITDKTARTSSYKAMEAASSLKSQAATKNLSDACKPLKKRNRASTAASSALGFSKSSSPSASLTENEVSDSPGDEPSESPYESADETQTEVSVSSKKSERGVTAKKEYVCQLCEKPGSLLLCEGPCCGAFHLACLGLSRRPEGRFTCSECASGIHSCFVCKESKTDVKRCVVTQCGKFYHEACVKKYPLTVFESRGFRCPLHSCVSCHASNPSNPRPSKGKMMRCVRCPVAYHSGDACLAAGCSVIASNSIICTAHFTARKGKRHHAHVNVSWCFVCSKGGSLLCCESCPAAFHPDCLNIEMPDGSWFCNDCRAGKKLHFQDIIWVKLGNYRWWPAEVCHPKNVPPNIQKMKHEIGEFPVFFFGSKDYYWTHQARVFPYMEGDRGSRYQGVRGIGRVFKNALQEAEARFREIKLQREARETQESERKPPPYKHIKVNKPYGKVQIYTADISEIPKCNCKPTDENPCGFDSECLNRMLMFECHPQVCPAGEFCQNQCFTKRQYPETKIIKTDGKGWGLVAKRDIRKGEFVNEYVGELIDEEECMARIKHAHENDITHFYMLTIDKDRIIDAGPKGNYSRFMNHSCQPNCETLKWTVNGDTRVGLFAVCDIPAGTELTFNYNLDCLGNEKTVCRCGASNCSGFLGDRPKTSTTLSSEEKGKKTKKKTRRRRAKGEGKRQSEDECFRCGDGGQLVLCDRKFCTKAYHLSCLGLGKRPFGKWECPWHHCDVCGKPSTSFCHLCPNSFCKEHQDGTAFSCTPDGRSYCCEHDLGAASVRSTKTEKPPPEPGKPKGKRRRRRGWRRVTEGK
MITF TRPM1 HTS = activators of MITF-driven TRPM1 promoter activity in SK-MEL-5 cells. SK-MEL-5 TRPM1-promoter luciferase, 24 h; % of positive control, neutral wells = 0. activation, % at 12.5 µM. 300,000 tested, 0.75% active;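 active means mean activation of at least 80% with every replicate also reaching 80%; inconclusive means mean reaches 80% but some replicate falls short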;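 further: 0% = neutral control wells and 100% = parthenolide positive control wells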
PfHsp90 set2 = reduces growth (ATP signal) of yeast expressing P. falciparum Hsp90 | S. cerevisiae expressing PfHsp90, BacTiter-Glo ATP, 48 h; yeast lacking PDR1 and PDR3 efflux regulators | inhibition, % at 9.4 µM | 310,000 tested, 0.32% active | AID 504621;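 active means every replicate shows inhibition above about 80%, whatever the replicate mean, limit read from the data; inconclusive means mean inhibition reaches the set limit but some replicate falls short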;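 further: 0% = DMSO neutral controls and 100% = 20 µM radicicol positive controls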
Wnt act = Wnt/beta-catenin pathway activation | activation, % at 9.35 µM | AID 743398 | 300,000 tested, 1.2% active | Wnt/beta-catenin reporter cell assay, activator, plate reader; in the data active means activation above about 30%, passing the limit was not always enough; inconclusive means no clear call, values can overlap the other calls;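 further: 0% = neutral control wells and 100% = positive control wells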
MITF TRPM1 inh = inhibitors of MITF-driven TRPM1 promoter in melanoma cells. SK-MEL-5 TRPM1 promoter luciferase, 24 h. inhibition, % at 12.5 µM. 330,000 tested, 0.83% active;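 active means mean inhibition across replicates of 60% or more, whatever share of single replicates reaches that level; inconclusive means some that reach 60%, reason not given; inactive means mean inhibition across replicates below 60%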
* hit, by the source's call; u = inconclusive; x = not tested or not shown. Rows were chosen to be rich in hits. Some 2.9% of all compounds tested hit in one or more screens of this group.

SMILES	Glyco luc inh	NSD2 inh	MITF TRPM1 HTS	PfHsp90 set2	Wnt act	MITF TRPM1 inh
O=C(CC[C@H]1O[C@@H](n2ccc(=O)[nH]c2=O)[C@H](O)[C@@H]1O)N[C@H](Cc1ccccc1)C(=O)NC1CCCCC1	-1	x	x	x	-2	x
O=C(CC1CCCC1)N[C@@H](Cc1cccnc1)C(=O)N1CCC[C@H]1C(=O)NC1CCCC1	x	x	x	x	12	x
CN(CC(=O)Nc1ccc(F)cc1)C(=O)CNC(=O)C1CCCCC1	2	-5	-8	x	6	5
O=C(NC1CCN(c2ncccn2)CC1)c1ccccc1Cl	1	32	1	10	1	1
CCN1C(=O)CC(c2ccccc2)N(C2CCCC2)c2nc(Nc3ccc(C(=O)NC4CCN(C)CC4)cc3OC)ncc21 (stereo not given)	60*	x	-86	7	x	87*
Cc1ccc(C(=O)Nc2ccccc2C(=O)N2CC(C)OC(C)C2)cc1 (stereo not given)	46*	-1	x	x	-1	x
O=C1CCC[C@H]2C[C@H](NCc3ccco3)CC[C@]23CCCN13	x	-1	x	x	x	x
Cn1nnc2cc(NC(=O)Nc3cccc(Cl)c3)ccc21	-2	-3	93*	26	19	-98
COc1ccc(/C=N/Nc2ccc([N+](=O)[O-])cc2)cc1O	-5	1	104*	6	33*	-103
Fc1ccc(N2C(=S)SC(=Nc3ccccc3)C2=Nc2ccccc2)cc1	4	2	68	-11	58*	-66
COc1cccc(C(=O)NNC(=O)c2ccccc2)c1	-2	-5	x	0	14	-20
CN(C)c1ncc(C2=C(Cl)C(=O)C(N3CCCC3)=C(Cl)C2=O)s1	1	57*	-60	9	1	60
CCCn1nc([N+](=O)[O-])c(C(C#N)c2nc3ccccc3o2)c(Cl)c1=O (stereo not given)	-3	33	-7	3	x	6
O=C(Nc1ccc(N2CCCC2)cc1)c1ccc2ccccc2c1	-1	-1	48	15	32*	-45
O=c1oc(CCCO)cc2ccc(/C=C/c3cccc([N+](=O)[O-])c3)cc12	-6	x	92*	-7	u	-90
O=C(CSc1nnc(-c2ccccc2)o1)Nc1ccccc1F	-21	x	x	x	-5	x
CC1CCCCN1C(=O)c1cc(-c2ccc(Cl)c(Cl)c2)on1 (stereo not given)	-1	-5	109*	-9	x	-106
CCC(C)NS(=O)(=O)c1ccc(S(=O)(=O)N(CCc2ccc(OC)c(OC)c2)Cc2cccs2)cc1 (stereo not given)	-8	-1	-17	14	-1	16
Cc1cc(C)cc(N(CC(=O)NC2CCC(C)CC2)S(=O)(=O)c2ccc(C)c(C)c2)c1 (stereo not given)	x	-5	x	x	x	x
COC(=O)C1CCN(C2CC(=O)N(c3cc(C)cc(C)c3)C2=O)CC1 (stereo not given)	0	-1	2	105*	-4	2
O=C(/C=C(\c1ccc(Cl)cc1)n1cncn1)c1ccc(Cl)cc1	27*	x	-3	3	x	2
O=C(CN1C(=O)c2ccccc2S1(=O)=O)c1ccc(Cl)cc1Cl	-24	3	-85	x	-11	87*
O[C@@H]1[C@@H](O)C=C2CCN3Cc4cc5c(cc4[C@H]1C23)OCO5 (stereo not given in full)	-21	x	-60	17	-20	63*
Cc1cc(N2CCC(C(N)=O)CC2)nc(-c2ccccc2)n1	2	-1	x	-42	x	5
COc1cc(OC)cc(C(=O)O/N=C(\N)c2ccccn2)c1	1	-1	x	x	52*	x
SMILES	Glyco luc inh	NSD2 inh	MITF TRPM1 HTS	PfHsp90 set2	Wnt act	MITF TRPM1 inh
O=C(Nc1cnccn1)c1cccs1	1	-2	-10	-20	x	12
COc1ccc(NC(=O)c2c(F)c(F)c(F)c(F)c2F)cc1Cl	2	-5	-1	11	x	4
O=c1c2sc(-c3ccccc3)cc2nc2n1CCCCC2	-12	-7	x	0	56*	-54
CCN(CC)CCN(C(=O)c1ccc2c(c1)OCCO2)c1nc2cc3c(cc2s1)OCO3	-4	2	12	-5	3	-9
Cc1cc(/C=C(\C#N)C(=O)NCc2ccco2)c(C)[nH]1	3	-1	5	9	x	-4
COc1cc(/C=C2\SC(=S)N(NC(=O)c3ccccc3O)C2=O)ccc1O	-1	18	6	-6	1	-6
Cc1c(-c2ccc(Br)cc2)[n+](=O)c2c(n1[O-])CCCCC2	-2	-1	x	-30	36*	3
O=c1c(-c2ccccc2)nc2ccccc2n1C(CCc1ccccc1)c1nc2ccccc2[nH]1 (stereo not given)	x	-1	x	x	-4	x
CC(=O)Nc1ccc(NC(=O)CSc2ncc(C(=O)Nc3ccc(Cl)cc3)c(=O)n2C)cc1	2	-1	-1	-35	x	2
O=C(C1CCCN1S(=O)(=O)c1ccc(Br)s1)N1CCN(c2ccccc2)CC1 (stereo not given)	x	4	x	x	x	x
CCN(CC)CCn1nc2c3c(cccc3c1=O)-c1ccccc1-2	9	41	-69	30	1	70*
CC(=O)Nc1cccc(OCc2cccc([N+](=O)[O-])c2)c1	-1	0	43	-4	-7	-45
Cc1cc(C)c(C(CC(=O)c2cccs2)C(C#N)C#N)c(C)c1 (stereo not given)	-11	0	44	19	49*	-39
CC1=CCC(COC(=O)Nc2ccccc2)CC1 (stereo not given)	-2	1	126*	14	-2	-122
COc1ccc(-c2cc(-c3ccc(OC)c(OC)c3)n[nH]2)c(O)c1	-7	0	x	7	x	-64
COc1cc(CC(=O)N2CCc3ccccc32)cc(OC)c1OC	-1	x	x	x	x	9
Cc1cc(C)c(O)c(C(=O)CC2CC(=O)NC(=O)C2)c1	x	x	x	x	-3	x
Cc1ccc(N2CN(Cc3ccco3)CNC2=S)cc1	-1	1	-4	-1	36*	4
O=C1CCCN1CCCNc1nc(NCc2ccccc2)nc2ccsc12	38*	0	x	x	-4	x
CCOCC(=O)N1CCN(Cc2ccc3c(c2)OCO3)CC1	0	-2	0	1	31*	-4
CC1CCc2c(sc(NC(=O)c3noc4c3CCCC4)c2C(N)=O)C1 (stereo not given)	-1	2	141*	2	29	-127
O=C(Cc1ccccc1)NCC(=O)N/N=C/c1ccc([N+](=O)[O-])s1	4	2	-81	7	-2	83*
O=C1C2C3CCC(C3)C2C(=O)N1c1ccc(OS(=O)(=O)c2ccccc2)cc1 (stereo not given)	-7	-2	61	-4	34*	-51
CCOc1ccc(NC(=O)c2ccccc2CO)cc1	0	-1	45	-12	x	-57
CCOC(=O)c1sc(=NC(=O)CCSc2ccccc2)n(C)c1C	1	-5	114*	5	26	-110
COc1cc(/C=N/N2CCOCC2)ccc1OCc1ccc(Cl)cc1	-5	1	96*	17	11	-99

Source: PubChem BioAssay
